The panel holds about 83,000 compounds, 20% with a hit somewhere; the sample as a whole holds those more often.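 A percent growth of 40 corresponds to 60% growth inhibition; 0 means no net growth; -100 means all cells died. Active threshold: below 10.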 Unmarked numbers belong to inactive results. Activity calls are given as the source filed them.

Test in all cases: NCI-60 one-dose screen, 48 h (100 = growth as untreated, 0 = no growth, -100 = all killed)
Holding throughout (details): 10 µM unless noted

The test system of test [1] is NCI-H23 lung.
Test [2] has as its system NCI-H226 lung.
For test [3], the system named is NCI-H322M lung.
The test system of test [4] is HOP-62 NSCLC.
Test [5] has as its system NCI-H460 lung.
The test system of test [6] is NCI-H522 lung.
Test [7] has as its system A549/ATCC NSCLC.
The test system of test [8] is 786-0 renal.
Test [9] relates to COLO 205 colon.
In test [10] the test system is DU-145 prostate.
The test system of test [11] is K-562 leukemia.
Test [12] relates to MALME-3M melanoma.
The subject of test [13] is MDA-MB-231 breast.
The test system of test [14] is RXF 393 renal.
The test system of test [15] is SF-268 CNS.
Test [16] concerns SF-295 CNS.
Test [17] has as its system SF-539 CNS.
Test [18] deals with UACC-257 melanoma.
Test [19] concerns M14 melanoma.
Test [20] concerns HCT-15 colon.

With `Cc1cc(Cl)ccc1Nc1nc(C(F)(F)F)ccc1C(=O)NCC(=O)N/N=C/c1c(Cl)cccc1Cl`, the growth in [1] is 74.6%; in test [2], 89.5%; in test [3] it was 80.9%; in test [4], 102%; in [5], 80.7%; in test [6], 75.8%. The growth is 44.9% in test [7]; 94.9% in [8]; 87.3% in [9]; 49.9% in test [10]; 50.2% in test [11]; 92.2% in test [12]. Besides, the growth is 61.6% in test [13]; 107% in test [14]; 31% in [15]; 54.2% in [16]; 79.4% in [17]; 149% in [18]. Moreover, the growth in [19] was 75.8%.
Turning to `COc1ccc2nccc(/C=C/c3ccnc4ccc(OC)cc34)c2c1`, the growth in test [1] is 104%; in test [2], 131%; in test [3] it was 120%; in test [4], 114%; in test [5], 100%; in test [6], 112%. Besides, the growth in test [7] was 66.1%; in test [8], 105%; in [9], 119%; in [10], 104%; in [11], 52.5%; in [12] it was 146%. Also, the growth is 114% in [13]; 37.4% in test [14]; 71.3% in [15]; 129% in test [16]; 106% in [17]; 153% in [18]. Further, the values for the growth in test [19] and in test [20] were 110% and 101%, respectively.
As for `COc1ccc2c(c1)C(=O)/C(=C/c1ccc([N+](=O)[O-])s1)O2`, the growth was 7.22% (active) in [1]; 60% in [2]; 11.4% in test [3]; 35.2% in test [4]; -3.34% (active) in [5]; -86.4% (active) in test [6]. Moreover, the growth is 8.34% (active) in test [7]; 28.1% in test [8]; -64.7% (active) in test [9]; 43.8% in [10]; 3.01% (active) in test [11]; -46.3% (active) in test [12]. Moreover, the growth is -71.1% (active) in [13]; -63% (active) in [14]; -72.7% (active) in test [15]; 5.53% (active) in [16]; -46.2% (active) in test [17]; -0.975% (active) in [18]. The growth in test [19] was -20.6% (active).
For the compound `COc1c(C)c2c(c(O)c1C/C=C(\C)CCC(=O)OCCN1CCOCC1)C(=O)OC2`, the growth in [1] was 19.4%; in test [2], 50.2%; in [3], 33.2%; in test [4] it was 34.9%; in [5], 2.48% (active); in test [6], -3.49% (active). The growth in test [7] was 5.79% (active); in [8], 24.7%; in test [9] it was 38.1%; in test [10], 36.4%; in [11], 25.5%; in test [12] it was 38.8%. Also, the growth in test [13] is 37.9%; in [14], 51.9%; in [15], 28.9%; in [16] it was 18.2%; in test [17] it was 34.7%; in [18] it was 7.21% (active). Besides, the growth in [19] is 19.8%.
Turning to `Clc1nc(Cl)c2ncn(-c3ccccc3)c2n1`, the growth in test [1] is 99.9%; in test [2], 93.4%; in test [3] it was 76.8%; in test [4], 99.4%; in test [5], 89.2%; in [6], -68.9% (active). Moreover, the growth in test [7] was 95.3%; in test [8], 88.5%; in test [9], 80.9%; in test [10], 36.7%; in test [11] it was 36.2%; in [12] it was 48.4%. In addition, the growth is 63.1% in test [13]; 56.1% in test [14]; 68.8% in test [15]; 106% in [16]; 85.2% in test [17]; 67% in test [18]. Also, the figures for the growth in test [19] and in [20] were 35.6% and 44.8%, respectively.
Take `O=C1Nc2ccccc2C12Nc1cc(Cl)ccc1S2` (centres undefined): the growth in [1] is 78.4%; in test [2] it was 90.8%; in test [3] it was 87.1%; in [4], 98.4%; in test [5] it was 87.5%; in test [6], 82.6%. The growth in test [7] is 98.7%; in [8], 98.4%; in [9], 98.3%; in test [10], 85.9%; in test [11], 39.7%; in test [12], 81.8%. Moreover, the growth in [13] is 85.4%; in [14], 121%; in test [15] it was 87.8%; in test [16], 78.8%; in test [17] it was 86.5%; in test [18], 138%. In test [19], the growth was 91.6%.
Turning to `O=C1/C(=C/c2ccc3cccc(Cl)c3n2)SC(=S)N1CCc1ccc(O)cc1`, the growth was 94.1% in test [1]; 86.1% in test [2]; 91.6% in [3]; 86.7% in [4]; 99.1% in test [5]; 54.9% in [6]. For the same compound, the growth in test [7] was 93.6%; in [8] it was 94.2%; in test [9], 107%; in [10] it was 101%; in test [11] it was 86.2%; in [12] it was 74.7%. The growth was 79.9% in test [13]; 103% in test [14]; 84.9% in test [15]; 91.9% in [16]; 86.9% in test [17]; 100% in test [18]. Also, the growth in [19] was 90.8%.
For the compound `CC(C)[C@H]1CC[C@H]2[C@@H](CC[C@H]3[C@](C)(CN)CCC[C@]23C)C1`, the growth in [1] is 88.4%; in test [2], 105%; in test [3], 15.3%; in test [4], 56.3%; in test [5], -66.1% (active); in test [6], 80%. In addition, the growth in [7] is 87%; in test [8], 72.9%; in [9], -82.6% (active); in [10] it was 11.2%; in test [11] it was 18.7%; in test [12], 83%. The growth was 63.6% in test [13]; 86.9% in test [14]; 53.5% in test [15]; 80.5% in [16]; 98.8% in [17]; 108% in [18]. Also, in test [19], the growth was 93%.

For the origin of these results see PubChem BioAssay (NCI).
